The record followed here is PubChem BioAssay (EPA / NIEHS).

Usually AC50 stands for the midpoint of the concentration-response curve, whichever way the signal moves.

Active and inactive are the calls of the source. How the source made its calls: active means hit-call score of the fitted dose curve at least 0.9, where 1 is the maximum; inactive means score below 0.9.

A short description of this assay: ATG_TAL_CIS: Attagene CIS-FACTORIAL HepG2 Assay for human TAL Basal Promoter (AID 2282966). The following applies: HepG2 Attagene cis-factorial TAL promoter reporter; actives raise or lower the signal. Here is the method:
ATG_CIS is a cell-based, multiplexed-readout assay that uses HepG2, a human liver cell line, with measurements taken at 24 hours after chemical dosing in a 24-well plate.ATG_TAL_CIS is one of 52 assay component(s) measured or calculated from the ATG_CIS assay. It is designed to make measurements of mRNA induction, a form of inducible reporter, as detected with fluorescence intensity signals by Reverse transcription polymerase chain reaction (RT-PCR) and Capillary electrophoresis technology.Data from the assay component ATG_TAL_CIS was analyzed into 1 assay endpoint. This assay endpoint, ATG_TAL_CIS, was analyzed with bidirectional fitting relative to DMSO as the negative control and baseline of activity. Using a type of inducible reporter, measures of mRNA for gain or loss-of-signal activity can be used to understand the background control at the transcription factor-level as they relate to the gene . Furthermore, this assay endpoint can be referred to as a secondary readout, because this assay has produced multiple assay endpoints where this one serves a background control function. To generalize the intended target to other relatable targets, this assay endpoint is annotated to the background measurement intended target family, where the subfamily is internal marker.
Human liver HepG2 cells are transiently transfected with multiple reporter transcription units (MRTUs) in 6-well plates using FuGene 6 reagent (Roche; 3 ml FuGene/1 mg DNA). The MRTU constructs are regulated by a cis-regulating element (promoter). […] A major difference between the CIS and TRANS system is that in CIS activities of endogenous TFs are measured, whereas the TRANS assay evaluates changes in activities of exogenous, chimeric NR-Gal4 proteins. […] At the end of 24 hour incubation, total RNA was isolated using TriZol reagent (Invitrogen). The isolated RNA is then reverse-transcribed using oligo(dT) primer and Mo-MLV reverse transcriptase (Invitrogen) with DNAse I (Ambion) treatment for 30 min. The one-tenth of the produced cDNA was amplified by PCR using Taq DNA polymerase (Invitrogen) and two reporter sequence-specific primers. The PCR products were fluorescently labeled by primer extension with 6-arboxyfluorescein (6-FAM) 5'-labeled reporter sequence-specific primer (2 min at 95 C, 20 s at 68 C and 10 min at 72 C) and these products were digested with 5U of HpaI (New England Biolabs) for 2h at 37 C. The fragments were purified using Qiaquick PCR columns (Qiagen), analyzed on an ABI 3130xL genetic analyzer (Applied Biosystems) with peak positions identified by using a set of X-rhodamine (ROX)-labeled MapMarker1000 molecular weight standards (BioVentures). The raw capillary electrophoresis data was processed using Attagraph software (Attagene).
`O=C(Oc1ccccc1)c1ccc2ccccc2c1O`: the outcome was inactive.

For the compound `O=C(O)CCCCCCCCCC(=O)O`, the compound was called inactive.

As to `CCOC(=O)N1CCC(=C2c3ccc(Cl)cc3CCc3cccnc32)CC1`, the half-maximal activity concentration (AC50) is 8.84 µM (active).

As for `COC(=O)C1=C(C)NC(C)=C(C(=O)OCC(C)C)C1c1ccccc1[N+](=O)[O-]` (stereo not given), the call was inactive.

Regarding `O=P(O)(O)Oc1ccccc1`, the compound was classed as inactive.

Regarding `O=C(Cl)c1cc(C(=O)Cl)cc(C(=O)Cl)c1`, the call was inactive.

With `S=C(NC1CCCCC1)NC1CCCCC1`, the call was inactive.

Turning to `C(=CC=Nc1ccccc1)C=CNc1ccccc1`, the compound was classed as inactive.

On to `CCCCC(CC)COCC1CO1` (stereo not given), for which the compound was called inactive.

For the compound `NC(CO)(CO)CO`, the call was inactive.

For `c1ccc2c(c1)ccc1ncccc12`, the outcome was inactive.

Regarding `CCCCCCCCCCCCCCCCCC#N`, the call was inactive.

With `CCC(CC)C(=O)O`, the call was inactive.

Regarding `Cc1cccc(OCCOc2cccc(C)c2)c1`, the call was inactive.

In the case of `C[Si](C)O[Si](C)(C)O[Si](C)(C)O[Si](C)C`, the outcome was inactive.

As for `CCCNC(=O)NS(=O)(=O)c1ccc(Cl)cc1`, the compound was classed as inactive.

Turning to `[Cl][Bi]([Cl])([c]1ccccc1)([c]1ccccc1)[c]1ccccc1`, the call was inactive.

On to `CNC(=S)N(C)C`, for which the outcome was inactive.

In the case of `COC(=O)c1ccc2cc(C(=O)OC)ccc2c1`, the outcome was inactive.

Consider `COC(F)(F)C(F)(C(F)(F)F)C(F)(F)F`, for which the compound was called inactive.

Regarding `CCCCCc1ccc(Cl)cc1`, the compound was classed as inactive.

As for `Nc1ccc(Oc2ccc(N)c(N)c2)cc1`, the result was inactive.

Take `O=C(c1ccccc1)c1ccc(O)c(O)c1O`: the compound was called inactive.

Take `O=C(/C=C/C=C/c1ccc2c(c1)OCO2)N1CCCCC1`: the concentration at half-maximal activity (AC50) is 100 µM (active).

With `Nc1ncn([C@@H]2O[C@H](CO)[C@@H](O)[C@H]2O)c(=O)n1`, the compound was called inactive.

In the case of `O=c1c2ccccc2nnn1CCl`, the outcome was inactive.

As to `O=CN1CCCCC1`, the result was inactive.

With `CC(=O)OCC(C)OC(C)=O` (stereo not given), the compound was classed as inactive.

`CCC(CO)CO`: the outcome was inactive.

In the case of `OCCCS`, the compound was classed as inactive.

In the case of `CC1OC1C1CCC2(C)OC2C1` (stereo not given), the result was inactive.

On to `C[Si](C)(CCCN)O[Si](C)(C)CCCN`, for which the result was inactive.

As for `CCCCCCCCCCCCCOP(=O)(O)O`, the outcome was inactive.

For the compound `O=C(O)c1cc(Cl)cc([N+](=O)[O-])c1Cl`, the result was inactive.

As to `C=C(C)C(=O)OCCO`, the call was inactive.

On to `CC(C)(C)C1CCCCC1=O` (stereo not given), for which the compound was called inactive.

In the case of `O=Cc1ccc(CO)o1`, the call was inactive.

Turning to `COC(=O)c1c(C)cc(O)c(C)c1O`, the compound was called inactive.

As for `O=C(O)Cc1c(Cl)ccc(Cl)c1Cl`, the compound was called inactive.

On to `C=CC(C)(CCC=C(C)C)OC(=O)CC(C)C` (stereo not given), for which the result was inactive.
